Source: PubChem BioAssay (NCATS)
Where “and” joins values, the source holds several entries; their conditions need not be identical. Equal values may be shown once. Results filed as inconclusive are left out. A number with no mark means an inactive call. Calls of active or inactive are those of the source. Unless noted, calls follow the shape of the dose curve; as a rule, active = well fitted curve in the direction sought with a large enough effect; inconclusive = small, poorly fitted or top-dose-only effect, or another doubt; inactive = no such curve, though single readings can be large; an effect the other way counts as inactive or inconclusive.

Experiments:
[1] = test system: CP260; experiment: qHTS profiling for inhibitors of Plasmodium falciparum proliferation (AID 504749); also: potency is read from the fitted curve at half-maximal effect; nearly all actives have a fitted effect of over 60% in size; settings: P. falciparum in erythrocytes, SYBR Green DNA, 72 h; series mostly up to 28.7 µM
Outline: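 Each compound contacts P. falciparum-infected red blood cells for 72 h at 37 C; lysis buffer (Tris, EDTA, saponin, Triton X, SYBR Green I) is added and fluorescence measured next morning; values normalized to controls.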

[2] = Cell Viability - BJ (AID 421; calls by dose curve;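 also: potency is read from the fitted curve at half-maximal effect; cells exposed to compound for 40 hours at 37 °C before readout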); settings: BJ fibroblast viability, qHTS
Outline: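 Quantitative HTS: ATP depletion in BJ cells after 40 hr compound exposure in complete culture medium, detected with CellTiter-Glo; AC50 from standard Hill fits.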

[3] = Cell Viability - Jurkat (AID 426;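 active = dose-dependent loss of cell ATP signal giving a full or clear fitted curve, ranked by lower potency value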;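 also: potency is read from the fitted curve at half-maximal effect; cells exposed to compound for 40 hours at 37 °C before ATP read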); settings: qHTS
Outline: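 Cells of the human T-cell leukemia line Jurkat (E6-1) are seeded at 5000 per well, treated with compound across a concentration range for 40 hours at 37 °C, then lysed with CellTiter-Glo; luminescence reports ATP.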

[4] = Cell Viability - Hek293 (AID 427;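 active = compounds whose dose-response curve shows a full or clear partial loss of cell viability, called from curve shape rather than a numeric limit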;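 also: potency is read from the fitted curve at half-maximal effect; cells exposed to compound for 40 hours at 37 °C before reading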); settings: qHTS
Outline: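 AC50 values derive from Hill-modelled concentration-response of ATP-based luminescence, normalized between DMSO-only and 100 uM tamoxifen controls. Cells were exposed in complete culture medium for 40 hr at 37 °C before detection.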

[5] = Cell Viability - HepG2 (AID 433; calls by dose curve;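 also: potency is read from the fitted curve at half-maximal effect; potency for ATP loss meaning cytotoxicity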); settings: qHTS
Outline: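 In this qHTS format, a 40 h, 37 °C compound incubation of HepG2 cells in complete medium precedes a 20 min CellTiter-Glo step at room temperature. Tamoxifen and doxorubicin serve as positive controls; Hill-equation fits yield AC50.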

[6] = Cell Viability - MRC5 (AID 434; calls by dose curve;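 also: potency is read from the fitted curve at half-maximal effect; potency reflects cytotoxicity seen as loss of intracellular ATP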); settings: MRC5 lung fibroblast viability, qHTS
Outline: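 ATP luminescence read-out (CellTiter-Glo, 20 min RT) after 40 hr, 37 °C compound exposure of 1500 MRC5 cells/well. Data normalized to DMSO (basal) and 100 uM tamoxifen (100% inhibition); AC50 from standard Hill equation.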

[7] = Cell Viability - SK-N-SH (AID 435; calls by dose curve;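 also: potency is read from the fitted curve at half-maximal effect; compound exposure lasted 40 h at 37 °C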); settings: SK-N-SH neuroblastoma cell viability qHTS
Outline: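 Human neuroblastoma line, 40 h exposure at 37 °C, ATP quantified via luciferase luminescence; DMSO and 100 uM tamoxifen define 0 and 100% inhibition for AC50 fitting.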

[8] = qHTS assay for small molecule activators of the p53 signaling pathway (AID 651743; active = well fitted activation curve with a large enough effect in the signal ratio, not every such curve was filed as active; the % refers to the signal ratio; also: % of control where 0% means no effect); settings: HCT-116 p53RE-bla, beta-lactamase FRET ratio, 16 h; hits give high values
Outline: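 Following 16 hours of compound exposure at 37 C, HCT-116 cells bearing the p53RE-bla reporter were loaded with LiveBLAzer B/G FRET substrate for 2 hours at room temperature and fluorescence intensity was recorded.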

[9] = qHTS assay for small molecule disruptors of the mitochondrial membrane potential - 1 hr assay (AID 651754; calls by dose curve; also: potency is read from the fitted curve at half-maximal effect; nearly all actives have a fitted effect of over 35% in size)
Outline: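 Loss of mitochondrial potential shifts the cationic dye from red mitochondrial aggregates to green cytoplasmic monomers. Cells (HepG2) are treated with compound for 1 hr before a 30 min dye incubation at 37C.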

[10] = qHTS assay for small molecule disruptors of the mitochondrial membrane potential - 5 hr assay (AID 651755; calls by dose curve; also: potency is read from the fitted curve at half-maximal effect; nearly all actives have a fitted effect of over 40% in size); settings: JC-1-type ratio dye
Outline: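 Read-out: ratiometric Mito-MPS fluorescence, green monomer (ex 490/em 535) vs red mitochondrial aggregate (ex 540/em 590). HepG2 cells treated 5 hr at 37C before 30 min dye loading.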

[11] = qHTS assay for environmental chemicals that activate the Aryl hydrocarbon Receptor (AhR) signaling pathway (AID 651777); settings: 1A2-DRE human hepatoma cells, luciferase, 24 h; hits give high values; also: % of control where 0% means no effect; nearly all actives have a fitted effect of over 15% in size
Outline: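 Human hepatoma 1A2-DRE cells stably carrying a DRE/CYP1A2 promoter–luciferase reporter, 1,200 cells/well, exposed to compound 24 hr at 37 C. Luciferase read by One-Glo luminescence after 30 min at room temperature; increased signal marks AhR activation.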

[12] = qHTS assay for small molecule agonists of the antioxidant response element (ARE) signaling pathway measured by Nrf2-dependant transcriptional activity - cell viability counter screen (AID 720653; active = well fitted curve in the direction sought with a large enough effect in the repeat runs; an effect the other way counts as inactive or inconclusive; also: % is scaled to controls: 0 for no effect and ±100 for the full control effect); settings: ARE-bla HepG2 viability, CellTiter-Glo ATP luminescence, 16 h; max response: hits give low values
Outline: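 ARE-bla HepG2 cells treated with compounds for 16 h at 37C; this counter screen measures viability as intracellular ATP by CellTiter-Glo luminescence after 30 min at room temperature.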

[13] = qHTS assay for cell viability of HEK293 cells (AID 743288); settings: ATP luminescence (CellTiter-Glo), 18 h; max response: hits give low values; also: % is scaled to controls: 0 for no effect and ±100 for the full control effect; nearly all actives have a fitted effect of over 50% in size
Outline: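 HEK293, 18 h, 37 C, ATP luminescence. Cells at 2,000/well were allowed at least 5 h to settle before dosing; CellTiter-Glo developed 30 min at RT.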

[14] = Primary qHTS for inhibitors of La Crosse Virus (LACV) - induced cell death in SH-SY5Y cells (AID 1508616);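 also: top concentration of the series differs between compounds; 0% = infected DMSO wells and 100% = uninfected DMSO wells; higher means more rescue of cells from virus-induced death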
Outline: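 SH-SY5Y, 6000 cells/well; cpd via pin tool in DMSO; LACV 0.01 MOI; 6 d 37C 5% CO2; ATPLite, 5 min RT; luminescence normalized to ±virus DMSO controls.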

[15] = biological target: ATP-dependent 6-phosphofructokinase (Trypanosoma brucei brucei) (UniProt O15648); experiment: qHTS Assay to Find Inhibitors of T. brucei phosphofructokinase: hit validation (AID 492961);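 also: luminescence reports ADP formed as PFK phosphorylates fructose-6-phosphate with ATP; % is scaled to controls: 0 for no effect and ±100 for the full control effect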
ATP-dependent 6-phosphofructokinase (Trypanosoma brucei brucei), sequence (O15648 whole entry, looked up): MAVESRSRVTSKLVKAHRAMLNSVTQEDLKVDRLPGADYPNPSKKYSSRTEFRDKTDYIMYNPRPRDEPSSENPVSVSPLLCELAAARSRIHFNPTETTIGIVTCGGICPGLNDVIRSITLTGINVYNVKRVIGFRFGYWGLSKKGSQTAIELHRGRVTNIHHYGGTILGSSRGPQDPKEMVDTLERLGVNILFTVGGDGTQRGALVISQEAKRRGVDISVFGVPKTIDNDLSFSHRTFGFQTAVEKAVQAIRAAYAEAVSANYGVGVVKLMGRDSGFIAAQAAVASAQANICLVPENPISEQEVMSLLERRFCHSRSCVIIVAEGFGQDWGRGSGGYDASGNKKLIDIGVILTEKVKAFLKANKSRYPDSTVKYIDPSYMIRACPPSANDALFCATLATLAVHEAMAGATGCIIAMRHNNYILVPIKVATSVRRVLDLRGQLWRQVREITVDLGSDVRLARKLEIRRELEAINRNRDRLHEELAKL
Outline: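 Inhibition of parasite PFK is measured as reduced ADP formation, quantified via luciferase after ATP depletion. Assay used 0.1 mM ATP, 0.5 mM F6P, 1.25 nM enzyme, 45 min incubation.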

[16] = test system: Zika virus NS2B-NS3 protease (unlinked complex); experiment: Confirmatory screen GU AMC qHTS for Zika virus inhibitors (AID 1347153); also: potency is read from the fitted curve at half-maximal effect; nearly all actives have a fitted effect of over 70% in size
Outline: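 Unlinked enzyme 25 nM, Tris pH 8.0/0.01% Tween 20; cpd 15 min RT, dark; + AMC substrate 10 µM (Km 18.3 µM); 340/450 nm read at t0 and 15 min; % inhibition → 4-param fit.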

[17] = biological target: Calcium and integrin-binding protein 1 (Homo sapiens) (UniProt Q99828); experiment: Confirmatory qHTS for Identification of Calcium Integrin Binding Protein 1 (CIB1) Competitor (AID 1508617); also: % is scaled to controls: 0 for no effect and ±100 for the full control effect; nearly all actives have a fitted effect of over 65% in size
Calcium and integrin-binding protein 1 (Homo sapiens), sequence (Q99828 whole entry, looked up): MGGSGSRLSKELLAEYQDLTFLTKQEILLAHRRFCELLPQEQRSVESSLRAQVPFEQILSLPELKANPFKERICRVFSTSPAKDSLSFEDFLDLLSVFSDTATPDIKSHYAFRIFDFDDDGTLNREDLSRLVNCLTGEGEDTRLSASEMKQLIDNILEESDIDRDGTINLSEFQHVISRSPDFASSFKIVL
Outline: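 Binding competition between test compounds and fluorescent alphaIIb peptide for 1 uM CIB1-GST is monitored by FP at 480/540 nm. Final compound range is up to 114 uM; unlabeled peptide serves as reference competitor.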

[18] = NCATS anti-infectives library activity on the primary C. elegans qHTS viability assay (AID 1745855; calls by dose curve)
Outline: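 GFP read-out by 488 nm laser cytometry at day 0, 3 and 7, gated on object perimeter, area and peak intensity, scored viability of PE254-GFP-FLuc worms exposed to compound in S medium with bacterial capsules at 21 °C.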

[19] = biological target: Muscarinic acetylcholine receptor M1 (Rattus norvegicus) (UniProt P08482); experiment: qHTS Assay for Antagonists of Acetylcholine Muscarinic M1 Receptor: Kinetic Measurement of Intracellular Calcium Response (AID 943); also: potency is read from the fitted curve at half-maximal effect; nearly all actives have a fitted effect of over 75% in size
Muscarinic acetylcholine receptor M1 (Rattus norvegicus), sequence (P08482 whole entry, looked up): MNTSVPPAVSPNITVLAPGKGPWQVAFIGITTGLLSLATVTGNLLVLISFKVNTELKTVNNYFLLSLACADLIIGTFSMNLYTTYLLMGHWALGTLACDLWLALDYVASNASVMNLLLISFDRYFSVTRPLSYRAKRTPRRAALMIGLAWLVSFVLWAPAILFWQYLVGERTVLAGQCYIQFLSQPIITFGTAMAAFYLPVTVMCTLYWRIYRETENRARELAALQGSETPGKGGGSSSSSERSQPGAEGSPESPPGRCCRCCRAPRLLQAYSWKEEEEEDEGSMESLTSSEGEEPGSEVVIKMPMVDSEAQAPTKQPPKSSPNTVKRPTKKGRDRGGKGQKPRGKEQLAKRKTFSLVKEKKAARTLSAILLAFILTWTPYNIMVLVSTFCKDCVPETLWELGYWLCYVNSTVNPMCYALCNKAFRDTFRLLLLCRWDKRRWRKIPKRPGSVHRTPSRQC
Outline: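 Antagonism is measured as inhibition of the carbachol-evoked calcium rise in CHO cells transfected with rat M1. Cells are dye-loaded, exposed to compound for 10 min, then stimulated with 100 nM carbachol (EC80).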

[20] = Counterscreen qHTS for small molecule stabilizers of the endoplasmic reticulum resident proteome: GLuc-NoTag assay (AID 1508627);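 also: SH-SY5Y cells given compound then 100 nM thapsigargin to empty ER calcium; 0% = thapsigargin alone and -100% = DMSO vehicle control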
Outline: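 Counterscreen line: SH-SY5Y-GLuc-NoTag. Seed, 5 h; compound, 19 h; thapsigargin 100 nM, 4 h; 37C/5% CO2. Readout: secreted GLuc luminescence, coelenterazine 0.07x final, no lysis.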

Structure (SMILES): O=C(CC1NCCC[C@H]1O)Cn1cnc2cc(Br)c(Cl)cc2c1=O (stereo not given in full)
- Potency [1]: 2.51 µM (active)

Structure (SMILES): Nc1ccc(N)c([N+](=O)[O-])c1
- Potency [2]: > 92 µM
- Potency [3]: > 92 µM
- Potency [4]: > 92 µM
- Potency [5]: > 92 µM
- Potency [6]: > 92 µM
- Potency [7]: > 92 µM
- activation [8]: -0.975% and -0.0594%
- Potency [9]: 29.8 µM (active)
- Potency [10]: 29.8 µM (active)
- activation [11]: 3.75%
- max response [12]: -19.5% and -28.1%
- max response [13]: -1.33% and -23.7%
- outcome [14]: inactive

Structure (SMILES): CCCCC(=O)N(Cc1ccc(-c2ccccc2-c2nn[nH]n2)cc1)C(C(=O)O)C(C)C (stereo not given)
- outcome [15]: inactive

Structure (SMILES): O=C(O)c1ccc(O)c2ncc(N3CCCN(CCc4cccc5ccccc45)CC3)cc12
- Potency [16]: 49.4 µM (active)

Structure (SMILES): CN(C)CCCCCCNC(=O)c1cccc(-c2cc(O)c3ncccc3c2)c1
- outcome [17]: inactive

Structure (SMILES): Cc1nc2c(O)cccc2c(=O)[nH]1
- Potency [18]: inactive

Structure (SMILES): CN1CCN(CCC=C2c3ccccc3Sc3ccc(S(=O)(=O)N(C)C)cc32)CC1
- Potency [19]: 14.1 µM (active)

Structure (SMILES): CS(=O)(=O)CCNCc1nc(-c2ccc3ncnc(Nc4ccc(OCc5cccc(F)c5)c(Cl)c4)c3c2)cs1
- Potency [20]: inactive
